Source: PubChem BioAssay (NCI)
About 83,000 compounds went through this panel and 20% of them were active in at least one assay; those are over-represented in the sample as a whole.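 Percent growth is the endpoint: 0 to 100 indicates growth inhibition (40 means 60% inhibition), 0 means no net growth, and negative values indicate cell death.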 Calls of active or inactive are those of the source. The calls were made as follows: active = growth percent below 10; inactive = the rest.

Assays:
Assay in all cases: NCI-60 one-dose screen, 48 h (100 = growth as untreated, 0 = no growth, -100 = all killed)
DU-145 prostate = details: 10 µM unless noted
K-562 leukemia = details: 10 µM unless noted
MALME-3M melanoma = details: 10 µM unless noted
MDA-MB-231 breast = details: 10 µM unless noted
RXF 393 renal = details: 10 µM unless noted
SF-268 CNS = details: 10 µM unless noted
SF-295 CNS = details: 10 µM unless noted
SF-539 CNS = details: 10 µM unless noted
UACC-257 melanoma = details: 10 µM
M14 melanoma = details: 10 µM unless noted
HCT-15 colon = details: 10 µM unless noted
HT29 colon = details: 10 µM unless noted
SNB-75 CNS = details: 10 µM unless noted
SNB-19 CNS = details: 10 µM unless noted
U251 CNS = details: 10 µM unless noted
PC-3 prostate = details: 10 µM unless noted
SK-MEL-5 melanoma = details: 10 µM unless noted
LOX IMVI melanoma = details: 10 µM unless noted
SK-MEL-28 melanoma = details: 10 µM unless noted
UACC-62 melanoma = details: 10 µM unless noted

Measured: growth

CN1CCN(c2ccc(C(=O)/C=C/c3ccc(Cl)c(C(F)(F)F)c3)cc2)CC1
inactive: DU-145 prostate 77.9% | MALME-3M melanoma 88.4% | MDA-MB-231 breast 83.3% | RXF 393 renal 63.4% | SF-268 CNS 87% | SF-295 CNS 103% | SF-539 CNS 49.4% | UACC-257 melanoma 75.2% | M14 melanoma 87.2% | HCT-15 colon 17% | HT29 colon 11.6% | SNB-75 CNS 65.3% | SNB-19 CNS 73.7% | U251 CNS 38.4% | PC-3 prostate 43.4% | SK-MEL-5 melanoma 74.3% | LOX IMVI melanoma 12.8% | SK-MEL-28 melanoma 87.2%
active: K-562 leukemia 7.64%

COc1ccc(-c2ccc3c4c(cccc24)C(=O)N(N2C(=O)c4cccc5cccc(c45)C2=O)C3=O)cc1
inactive: DU-145 prostate 112% | K-562 leukemia 86.4% | MALME-3M melanoma 93.1% | MDA-MB-231 breast 83.7% | RXF 393 renal 108% | SF-268 CNS 97.8% | SF-295 CNS 105% | SF-539 CNS 95.7% | UACC-257 melanoma 105% | M14 melanoma 94.1% | HCT-15 colon 99.1% | HT29 colon 99.1% | SNB-75 CNS 73.4% | SNB-19 CNS 96.3% | U251 CNS 104% | PC-3 prostate 87.7% | SK-MEL-5 melanoma 99.6% | UACC-62 melanoma 96.8% | SK-MEL-28 melanoma 106%

O=c1[nH]c2cc(Cl)ccc2n1C1CCN(c2ccc3nnc(Cl)n3n2)CC1
inactive: DU-145 prostate 99.8% | K-562 leukemia 81.4% | MALME-3M melanoma 104% | MDA-MB-231 breast 95.6% | RXF 393 renal 83.7% | SF-268 CNS 92.5% | SF-295 CNS 87.5% | SF-539 CNS 91% | UACC-257 melanoma 95.9% | M14 melanoma 98.1% | HCT-15 colon 96.5% | HT29 colon 93.2% | SNB-75 CNS 73.1% | SNB-19 CNS 92.6% | U251 CNS 99.2% | PC-3 prostate 82% | SK-MEL-5 melanoma 91.6% | UACC-62 melanoma 75.8% | LOX IMVI melanoma 99.1% | SK-MEL-28 melanoma 91.1%

Clc1ccc(-c2csc(N/N=C/c3nc4ccccc4n3C3CC3)n2)cc1
inactive: DU-145 prostate 113% | K-562 leukemia 107% | MALME-3M melanoma 96.3% | MDA-MB-231 breast 96.7% | RXF 393 renal 107% | SF-268 CNS 94.7% | SF-295 CNS 96.5% | SF-539 CNS 99.4% | UACC-257 melanoma 91% | M14 melanoma 91.9% | HCT-15 colon 90.5% | HT29 colon 99.8% | SNB-75 CNS 82.4% | SNB-19 CNS 98.3% | U251 CNS 97.2% | PC-3 prostate 98.4% | SK-MEL-5 melanoma 97.1% | UACC-62 melanoma 98.4% | SK-MEL-28 melanoma 101%

CC1CCN(S(=O)(=O)c2ncsc2-c2ccccc2)CC1
inactive: DU-145 prostate 92% | K-562 leukemia 72.7% | MALME-3M melanoma 78.7% | MDA-MB-231 breast 92% | SF-268 CNS 82.9% | SF-295 CNS 30.7% | SF-539 CNS 44.3% | UACC-257 melanoma 106% | M14 melanoma 83.5% | HCT-15 colon 79% | HT29 colon 88.5% | SNB-75 CNS 55.6% | SNB-19 CNS 83% | U251 CNS 57.9% | PC-3 prostate 80.8% | SK-MEL-5 melanoma 96.8% | UACC-62 melanoma 96.5% | SK-MEL-28 melanoma 75.3%
active: RXF 393 renal 9.28%

C/C(=N\NC(=O)CSc1nc2sc3c(c2c(=O)n1-c1ccccc1)CCC(C)C3)c1ccc(Cl)cc1 (stereo unspecified)
inactive: DU-145 prostate 22.8% | K-562 leukemia 16.5% | MALME-3M melanoma 29.1% | MDA-MB-231 breast 39.8% | SF-268 CNS 23.8% | SF-295 CNS 40.9% | SF-539 CNS 18.5% | UACC-257 melanoma 75% | HCT-15 colon 25.7% | HT29 colon 62.8% | SNB-75 CNS 41.5% | SNB-19 CNS 35.3% | U251 CNS 26.7% | PC-3 prostate 31.7% | SK-MEL-28 melanoma 25.4%
active: RXF 393 renal -23.3% | M14 melanoma -34% | SK-MEL-5 melanoma -14.9% | UACC-62 melanoma 4.83% | LOX IMVI melanoma 6.72%

O=C(CSc1nnc(-c2cccs2)n1-c1ccccc1)Nc1ccc(F)cc1
inactive: DU-145 prostate 107% | K-562 leukemia 65.4% | MALME-3M melanoma 97.4% | MDA-MB-231 breast 83.1% | RXF 393 renal 97.9% | SF-268 CNS 101% | SF-295 CNS 91% | SF-539 CNS 89.9% | UACC-257 melanoma 103% | M14 melanoma 99.2% | HCT-15 colon 93.6% | HT29 colon 101% | SNB-75 CNS 104% | SNB-19 CNS 91% | U251 CNS 99.5% | PC-3 prostate 99% | SK-MEL-5 melanoma 97.6% | UACC-62 melanoma 67.9% | LOX IMVI melanoma 97.9% | SK-MEL-28 melanoma 104%

CNC(=O)c1c(NC(=O)c2ccc(F)cc2F)sc2c1CCC(=O)C2
inactive: DU-145 prostate 66.4% | K-562 leukemia 12.7% | SF-268 CNS 20.3% | M14 melanoma 19.3% | HT29 colon 12.8% | SNB-19 CNS 19.1% | U251 CNS 12.6% | PC-3 prostate 11.7% | LOX IMVI melanoma 14.5% | SK-MEL-28 melanoma 30.2%
active: MALME-3M melanoma -9.54% | MDA-MB-231 breast -16.6% | RXF 393 renal -28.9% | SF-295 CNS -3.76% | SF-539 CNS -28.6% | UACC-257 melanoma -2.26% | HCT-15 colon -2.45% | SNB-75 CNS 4.82% | SK-MEL-5 melanoma -64.9% | UACC-62 melanoma -25.5%
